# From the supplement of paper PMC9801561
# ± gives the standard deviation of the averaged measurements.
# What was measured:
# [1] = system: Escherichia coli Nissle 1917; experiment: area under OmniLog respiration curve over 48 h (OmniLog units x h); higher = more growth / nutrient utilisation; extreme values may be limits of the assay; details: incubation: 48 h, 37 °C
# [2] = system: Escherichia coli Nissle 1917; experiment: DuctApe activity index of respiration/growth curve (0 no growth to 9 maximum) (index 0-9); higher = more growth / nutrient utilisation, active = 3 or more; extreme values may be limits of the assay; details: incubation: 48 h, 37 °C
# [3] = nutrient role: sole nitrogen source (pyruvate carbon)
# [4] = nutrient role: sole phosphorus source (pyruvate carbon)
# [5] = nutrient role: C-Source, carbohydrate
# [6] = nutrient role: C-Source, carboxylic acid
# [7] = nutrient role: sole sulfur source (pyruvate carbon)
# [8] = nutrient role: C-Source, alcohol
# [9] = nutrient role: N-Source, inorganic
# 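For DuctApe activity index of respiration/growth curve (0 no growth to 9 maximum) in this document: biolog PM4 phosphorus and sulfur plates, tetrazolium violet dye reduction read in the OmniLog every 15 min, kinetic curves scored by DuctApe, each plate run in triplicate.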
smiles,measurement,setting,value
Cc1c[nH]c(=O)[nH]c1=O [Thymine],area under OmniLog respiration curve,[1]; [3],67 ± 110
same,DuctApe activity index,[2]; [3],0 (inactive)
"Nc1ncnc2c1ncn2[C@@H]1O[C@@H]2COP(=O)(O)O[C@H]2[C@H]1O [Adenosine 3`,5`-Cyclic Monophosphate]",area under OmniLog respiration curve,[1]; [4],5670 ± 1300
same,DuctApe activity index,[2]; [4],6.67 (active)
NO [Hydroxylamine],area under OmniLog respiration curve,[1]; [3],5.62 ± 1.6
same,DuctApe activity index,[2]; [3],0 (inactive)
NC(=O)OP(=O)(O)O [Carbamyl Phosphate],area under OmniLog respiration curve,[1]; [4],9480 ± 480
same,DuctApe activity index,[2]; [4],9 (active)
OC[C@H]1OC(O)[C@H](O)[C@@H](O)[C@H]1O (stereo partly drawn) [D-Galactose],area under OmniLog respiration curve,[1]; [5],7350 ± 520
same,DuctApe activity index,[2]; [5],7.67 (active)
NC(=O)NC(N)=O [Biuret],area under OmniLog respiration curve,[1]; [3],3650 ± 1400
same,DuctApe activity index,[2]; [3],5 (active)
O=C(O)[C@H](O)[C@@H](O)C(=O)O [L-Tartaric acid],area under OmniLog respiration curve,[1]; [6],34 ± 28
same,DuctApe activity index,[2]; [6],0 (inactive)
Nc1nc2[nH]cnc2c(=O)[nH]1 [Guanine],area under OmniLog respiration curve,[1]; [3],27.5 ± 39
same,DuctApe activity index,[2]; [3],0 (inactive)
N[C@@H](CSC[C@H](N)C(=O)O)C(=O)O [Lanthionine],area under OmniLog respiration curve,[1]; [7],7490 ± 330
same,DuctApe activity index,[2]; [7],8 (active)
O=C(O)C(=O)O [Oxalic acid],area under OmniLog respiration curve,[1]; [6],5.41 ± 1.2
same,DuctApe activity index,[2]; [6],0 (inactive)
O=P1(O)OP(=O)(O)OP(=O)(O)O1 [Trimetaphosphate],area under OmniLog respiration curve,[1]; [4],9730 ± 800
same,DuctApe activity index,[2]; [4],9 (active)
"CC(=O)C(C)=O [2,3-Butanedione]",area under OmniLog respiration curve,[1]; [8],19 ± 14
same,DuctApe activity index,[2]; [8],0 (inactive)
OC[C@H]1O[C@H](OC[C@H]2OC(O)[C@H](O)[C@@H](O)[C@@H]2O)[C@H](O)[C@@H](O)[C@H]1O (stereo partly drawn) [D-Melibiose],area under OmniLog respiration curve,[1]; [5],7880 ± 1000
same,DuctApe activity index,[2]; [5],7.67 (active)
OC[C@@H](O)[C@@H](O)CO [i-Erythritol],area under OmniLog respiration curve,[1]; [5],4.72
same,DuctApe activity index,[2]; [5],0 (inactive)
Nc1ccn([C@@H]2O[C@H](CO)[C@@H](O)[C@H]2OP(=O)(O)O)c(=O)n1 [Cytidine 2`-Monophosphate],area under OmniLog respiration curve,[1]; [4],9170 ± 640
same,DuctApe activity index,[2]; [4],8.67 (active)
O=C[C@@H](O)[C@H](O[C@@H]1O[C@H](CO)[C@H](O)[C@H](O)[C@H]1O)[C@H](O)CO [3-O-b-D-Galactopyranosyl-D-Arabinose],area under OmniLog respiration curve,[1]; [5],8530 ± 550
same,DuctApe activity index,[2]; [5],8.33 (active)
O=C(O)C[C@@H](O)C(=O)O [D-Malic acid],area under OmniLog respiration curve,[1]; [6],3920 ± 860
same,DuctApe activity index,[2]; [6],5.33 (active)
O=P(O)(O)O [Phosphate],area under OmniLog respiration curve,[1]; [4],9750 ± 430
same,DuctApe activity index,[2]; [4],9 (active)
N [Ammonia],area under OmniLog respiration curve,[1]; [9],8190 ± 1000
same,DuctApe activity index,[2]; [9],8.33 (active)
NC(CCSCC(N)C(=O)O)C(=O)O (configuration not stated) [Cystathionine],area under OmniLog respiration curve,[1]; [7],4100 ± 130
same,DuctApe activity index,[2]; [7],6 (active)
OCC1OC(OC2C(CO)OC(O)C(O)C2O)C(O)C(O)C1O [D-Cellobiose],area under OmniLog respiration curve,[1]; [5],963 ± 760
same,DuctApe activity index,[2]; [5],1.33 (inactive)
NCCN [Ethylenediamine],area under OmniLog respiration curve,[1]; [3],4.72
same,DuctApe activity index,[2]; [3],0 (inactive)
O=c1ccn(C2OC(COP(=O)(O)O)C(O)C2O)c(=O)[nH]1 (configuration not stated) [Uridine 5`-Monophosphate],area under OmniLog respiration curve,[1]; [4],8960 ± 820
same,DuctApe activity index,[2]; [4],8.67 (active)
NCCc1c[nH]cn1 [Histamine],area under OmniLog respiration curve,[1]; [3],5.03 ± 0.54
same,DuctApe activity index,[2]; [3],0 (inactive)
OC[C@H]1O[C@@](CO)(O[C@H]2O[C@H](CO)[C@@H](O)[C@H](O)[C@H]2O)[C@@H](O[C@H]2O[C@H](CO)[C@@H](O)[C@H](O)[C@H]2O)[C@@H]1O [D-Melezitose],area under OmniLog respiration curve,[1]; [5],106 ± 150
same,DuctApe activity index,[2]; [5],1 (inactive)
OC[C@H]1O[C@H](O[C@H]2[C@H](O)[C@@H](O)[C@@H](O[C@H]3[C@H](O)[C@@H](O)C(O)O[C@@H]3CO)O[C@@H]2CO)[C@H](O)[C@@H](O)[C@@H]1O (mixture of isomers) [Maltotriose],area under OmniLog respiration curve,[1]; [5],8540 ± 380
same,DuctApe activity index,[2]; [5],8 (active)
OCC1OC(O)(CO)C(O)C1O [D-Fructose],area under OmniLog respiration curve,[1]; [5],8740 ± 720
same,DuctApe activity index,[2]; [5],8.67 (active)
CC(O)C(N)=O (racemic) [DL-Lactamide],area under OmniLog respiration curve,[1]; [3],57 ± 91
same,DuctApe activity index,[2]; [3],0 (inactive)
C[C@H](N)C(=O)N[C@@H](CCC(=O)O)C(=O)O,area under OmniLog respiration curve,[1]; [3],8550 ± 1300
same,DuctApe activity index,[2]; [3],8.33 (active)
OCC1(O)OC[C@@H](O)[C@H](O)[C@@H]1O (stereo partly drawn) [D-Tagatose],area under OmniLog respiration curve,[1]; [5],6560 ± 520
same,DuctApe activity index,[2]; [5],7.33 (active)
NCCO [Ethanolamine],area under OmniLog respiration curve,[1]; [3],27.4 ± 39
same,DuctApe activity index,[2]; [3],0 (inactive)
O=C(O)[C@@H](O)[C@H](O)[C@H](O)[C@@H](O)C(=O)O [Mucic acid],area under OmniLog respiration curve,[1]; [6],8240 ± 630
same,DuctApe activity index,[2]; [6],8.33 (active)
CC(=O)C(=O)O [Pyruvic acid],area under OmniLog respiration curve,[1]; [6],9610 ± 520
same,DuctApe activity index,[2]; [6],9 (active)
OC[C@H]1O[C@H](O[C@H]2[C@H](O)[C@@H](O)[C@H](O)O[C@@H]2CO)[C@H](O)[C@@H](O)[C@@H]1O [Maltose],area under OmniLog respiration curve,[1]; [5],7970 ± 810
same,DuctApe activity index,[2]; [5],7.67 (active)
OCC1(O)OC[C@H](O)[C@@H](O)[C@@H]1O (stereo partly drawn) [L-Sorbose],area under OmniLog respiration curve,[1]; [5],6370 ± 540
same,DuctApe activity index,[2]; [5],7 (active)
OCC(O)CO [Glycerol],area under OmniLog respiration curve,[1]; [5],7310 ± 730
same,DuctApe activity index,[2]; [5],7.67 (active)
